Screens (PubChem)
Compounds with a hit are over-represented: about 3.9% of the library has one in this group of screens.
ALR inh: inhibitors of human ALR sulfhydryl oxidase, primary screen, biochemical, H2O2 detection, HRP-luminol luminescence, single point; FAD-linked sulfhydryl oxidase ALR (Homo sapiens), P55789; purified ALR, DTT oxidation; inhibition, % (concentration not given with the values); actives 3.8% (n = 290,000);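 active means mean replicate inhibition above about 79%, with every replicate also reaching it, limit read from the data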
Cardio protect: cardioprotection against H2O2-induced cell death, primary screen, uHTS, H9c2 cells, ATPLite luminescence; H9c2 cardiomyocytes, H2O2 injury protection, 2 h; protection from H2O2 cell death, % at 20 µM; actives 0.63% (n = 360,000); AID 588492, 2011;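 active means compounds giving at least 50% protection of heart cells from peroxide-induced death in the single-dose screen, raw or plate-pattern-corrected value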;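 further: 0% = DMSO wells with peroxide and 100% = DMSO wells without peroxide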
NTR1 agonist: agonists of human NTR1, primary screen, imaging, U2OS cells, beta-arrestin-GFP, high content; Neurotensin receptor type 1 (Homo sapiens), P30989; NTR1-U2OS beta-arrestin-GFP spot imaging, agonist mode; activation, % at 20 µM; actives 0.17% (n = 330,000); AID 493036, 2011;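 active means activation at or above 40% of the spot to cytoplasm intensity ratio, with at least 20 cells analyzed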;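 further: 0% = DMSO without peptide and 100% = 100 nM NTR1 peptide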
Target sequence (P30989 whole entry, looked up): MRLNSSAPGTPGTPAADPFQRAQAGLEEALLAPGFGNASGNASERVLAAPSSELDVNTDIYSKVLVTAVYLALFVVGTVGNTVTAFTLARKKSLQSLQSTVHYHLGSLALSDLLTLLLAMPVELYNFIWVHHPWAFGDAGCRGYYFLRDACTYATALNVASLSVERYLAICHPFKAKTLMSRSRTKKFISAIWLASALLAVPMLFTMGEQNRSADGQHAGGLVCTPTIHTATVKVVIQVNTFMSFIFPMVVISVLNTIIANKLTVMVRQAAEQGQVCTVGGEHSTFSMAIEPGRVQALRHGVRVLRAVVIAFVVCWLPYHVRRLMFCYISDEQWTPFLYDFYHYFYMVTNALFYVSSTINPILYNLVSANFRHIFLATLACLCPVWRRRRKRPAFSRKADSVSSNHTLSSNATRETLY
UBC9 SUMO inh: inhibitors of in vitro SUMOylation cascade, primary screen, biochemical, HTRF, uHTS. inhibition, % at 35 µM. HTRF SUMOylation assay, SAE1/SAE2 + UBC9. SUMO-conjugating enzyme UBC9 (Homo sapiens), P63279. actives 0.36% (n = 290,000); in the data active means inhibition above about 50%, passing the limit was not always enough
Target sequence (P63279 whole entry, looked up): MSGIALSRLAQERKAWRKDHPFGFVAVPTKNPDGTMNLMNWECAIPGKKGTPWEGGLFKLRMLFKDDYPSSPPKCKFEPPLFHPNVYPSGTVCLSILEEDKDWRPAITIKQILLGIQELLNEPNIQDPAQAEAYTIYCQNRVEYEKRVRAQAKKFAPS
Starred values were filed as active, the others as inactive; ? = inconclusive; . = not tested or not shown.

SMILES	ALR inh	Cardio protect	NTR1 agonist	UBC9 SUMO inh
COc1ccc2nc(SCc3cccc(C)c3)nc(C)c2c1	.	-20	13	-18
CC(=O)OCCCN1C(=O)c2cccc3cc(Br)cc(c23)C1=O	0	.	0	-9
CC1CCN(Cc2c(C(=O)N/N=C/c3cc(Cl)ccc3O)nnn2-c2nonc2N)CC1	.	48	-1	82*
Cc1cccc(NC(=O)CCOc2ccccc2)c1	98*	1	1	1
CC1(C)CC(=O)C(=Cc2cn(CCC#N)nc2-c2ccc(Cl)cc2)C(=O)C1	13	-16	8	12
COc1ccc(OC)c(N=c2oc3c(OC)cccc3cc2C(=O)NCc2ccco2)c1	22	8	5	33
Cc1cccc(NC(=O)CSc2nnc(CN3CCOCC3)n2C)c1C	-1	-1	1	-1
COC(=O)CSc1ccc2c(N)c(C(=O)OC)sc2c1	100*	1	2	5
Cc1cc(=O)[nH]c(SCc2cccc3ccccc23)n1	98*	-2	1	-2
COc1ccc(Nc2c3c(nc4ccccc24)CCCC3)cc1OC	99*	-6	2	-1
CC(C)[C@H](NC(=O)c1cccc(S(=O)(=O)N2CCOCC2)c1)C(=O)Nc1nccs1	-3	-4	2	17
CCOc1ccccc1N1CCN(C(=O)CNC(=O)c2ccccc2F)CC1	-2	2	0	12
Cc1c(Cl)ccc2sc(NC(=O)c3ccco3)nc12	-38	-16	7	7
Cc1ccc(NCC(O)C(O)C(O)CO)cc1C (stereo not given)	49	6	2	6
O=C(CCCn1c(=S)[nH]c2cc3c(cc2c1=O)OCO3)N1CCN(C2CCCCC2)CC1	83*	2	0	-21
CCC(c1nnnn1Cc1ccc2c(c1)OCO2)N1CCN(CC)CC1 (stereo not given)	0	-8	0	7
CCc1ccc(N(C(=O)c2snc(C(N)=O)c2N)C(C(=O)NC2CCCC2)c2ccco2)cc1 (stereo not given)	20	33	5	10
COc1ccc(-n2c(Cn3c(=O)sc4ccccc43)nnc2SCC(N)=O)cc1	.	7	5	16
COc1ccccc1NC(=S)N1CCN(c2ncccn2)CC1	-4	-2	0	-8
CC(Sc1ccc2c(c1)OCCO2)C(=O)Nc1ccc2c(c1)OCO2 (stereo not given)	.	1	-1	17
CC1=Nc2ccccc2N=C(NC(=O)c2ccccc2)C1c1ccc(Cl)cc1 (stereo not given)	0	15	2	-24
O=C(NCc1cccnc1)NC1(C(F)(F)F)Oc2ccc(Cl)cc2O1 (stereo not given)	?	58*	4	-3
S=c1[nH]ncn1/N=C/c1cccs1	97*	-3	1	-9
C=CCn1c(SCC(=O)c2ccc(O)c(O)c2)nnc1-c1ccc(C)cc1	65	62*	2	.
Cc1cc(NS(=O)(=O)c2ccc(Nc3nc(-c4ccc(C)c(C)c4)cs3)cc2)no1	31	-6	11	-14
SMILES	ALR inh	Cardio protect	NTR1 agonist	UBC9 SUMO inh
O=C(Nc1ccc(Cl)cc1)Nc1ccc2c(c1)N1CCN=C1S2	0	-7	6	-24
CCn1c(O)c(C=Nc2ccccc2)sc1=S	6	.	3	-2
CCN(CC)CCn1c(=S)[nH]c2ccccc2c1=O	14	6	1	11
O=C(NCCN1C(=O)C2C3C=CC(C3)C2C1=O)Nc1cccnc1 (stereo not given)	-8	1	-3	4
COc1cc2cc(CN(CCCN3CCOCC3)C(=O)Nc3ccc(F)cc3)c(=O)[nH]c2cc1OC	-3	8	-2	3
CCCc1c(C)nc(N2CCN(c3cccc(OC)c3)CC2)[nH]c1=O	15	-3	1	11
O=C(O)CCc1ccc(NCc2cccc(Oc3ccccc3)c2)cc1	32	1	-1	.
CCOc1ccc(N2C(=O)c3ccc(C(=O)OCC(=O)N(CC)C4CCS(=O)(=O)C4)cc3C2=O)cc1 (stereo not given)	-2	0	0	54*
O=[N+]([O-])c1cc2oc3c(c2c(C=NCc2ccccc2)c1O)CCCC3	-4	61*	1	25
CCOC(=O)C1=NN(C(=O)c2ccco2)C2(CC2)C1	-1	72*	0	1
COc1cc(/C(C)=N/NC(=O)C(O)(c2ccccc2)c2ccccc2)ccc1O	98*	-2	0	-12
COc1ccc(CNC(=O)COC(=O)c2cc(-c3ccco3)nc3ccccc23)cc1	.	.	.	57*
O=C(O)/C=C/C(=O)Nc1ccc(-c2ccccc2)cc1	98*	-1	1	16
Oc1ccc(-c2cn3c(n2)SCC3)cc1O	99*	14	2	35
CCOC(=O)N1CCc2c(sc(NC(=O)CN3CCOCC3)c2C(=O)Nc2ccccc2)C1	4	50*	0	4
CCN(CC)c1ccc(CN2CCCCCC2)cc1	98*	-6	0	18
COc1cc(/C=N/NC(=O)Nc2cccc3nsnc23)cc(OC)c1OC	.	42	.	-11
COc1ccc(C(=O)NCCNc2nc3ccc(C)cc3cc2C#N)cc1OC	90*	16	0	9
O=C(CCSc1ccccc1)N1CCN(c2ccccc2)CC1	91*	-1	0	-11
O=S(=O)(NCc1ccco1)c1ccc(Cl)s1	0	3	2	.
O=C(O)C1=C[C@@H](c2ccccc2)C[C@@H](OCCCCO)O1	-4	3	0	.
O=C(NN=C(c1ccccc1)c1ccccn1)c1ccccc1	0	37	4	.
CS(=O)(=O)c1ccc(C(=O)OCc2nnc(-c3ccc(Cl)cc3)o2)cc1[N+](=O)[O-]	9	-20	41*	7
Cc1cc(C(=O)CSc2nc(N)cc(N)n2)c(C)n1C1CC1	47	0	0	51*
Cc1cccc(-c2nc(CS(=O)CC(=O)NCc3ccco3)c(C)o2)c1 (stereo not given)	99*	1	0	15
SMILES	ALR inh	Cardio protect	NTR1 agonist	UBC9 SUMO inh
CSc1ccc(/C=C/C(=O)c2c(O)cc(C)oc2=O)cc1	98*	-18	0	23
Cc1ccsc1C(=O)Nc1nccs1	-2	-5	1	9
COc1cc(C2Nc3ccccc3C(=O)N2c2ccccc2OC)ccc1O (stereo not given)	29	23	1	17
Cn1nnnc1SCC(=O)NCc1cc([N+](=O)[O-])ccc1O	2	0	0	14
O=C(N/N=C/c1cn(-c2ccccc2)nc1-c1cccs1)c1ccncc1	.	54*	5	-2
C/C(=N\Nc1ccccc1)c1c(O)cc(C)oc1=O	99*	12	-2	1
O=C(CCN1Cc2ccccc2C1)c1ccc2c(c1)OCCO2	19	-23	0	1
